Source: PubChem BioAssay (NCI)
Compounds without any hit were thinned out: in the full panel of roughly 79,000, 15% have a hit. Values without a mark were called inactive. Active and inactive are the calls of the source. Cut-off read from the data, not from the text of the source: active = growth inhibition above about 70%; inactive = the rest.

Legend:
[1] = NCI Yeast Anticancer Drug Screen. Data for the rad50 strain (AID 155);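 note: 0% = growth of vehicle-only cultures of the same strain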; conditions: S. cerevisiae rad50 strain growth inhibition, active compounds read high
Procedure, shortened: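 A DNA repair-deficient yeast mutant serves as the test organism; compound-induced growth inhibition is calculated against vehicle-treated cells.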

[2] = NCI Yeast Anticancer Drug Screen. Data for the mec2-1 strain (AID 157); conditions: S. cerevisiae mec2-1 strain, active compounds read high
Procedure, shortened: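 Each compound was tested on mec2-1 yeast, a strain altered in DNA damage repair or cell cycle control. Growth inhibition is reported relative to vehicle.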

[3] = NCI Yeast Anticancer Drug Screen. Data for the sgs1 mgt1 strain (AID 161);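 note: 0% = growth of cultures given vehicle only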; conditions: S. cerevisiae sgs1 mgt1 strain, active compounds read high
Procedure, shortened: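 Genetically altered yeast, compound exposure, growth inhibition relative to vehicle.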

[4] = NCI Yeast Anticancer Drug Screen. Data for the cln2 rad14 strain (AID 165);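 note: 0% = growth equal to vehicle treated cultures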; conditions: S. cerevisiae cln2 rad14 strain, active compounds read high
Procedure, shortened: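 Test compounds were added to cln2 rad14 yeast cultures; inhibition of growth was then determined by comparison with vehicle treatment.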

[5] = NCI Yeast Anticancer Drug Screen. Data for the bub3 strain (AID 167); conditions: S. cerevisiae bub3 mutant strain, active compounds read high
Procedure, shortened: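 Inhibition values come from growth of compound-treated mutant yeast normalised to vehicle-treated controls.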

[6] = NCI Yeast Anticancer Drug Screen. Data for the mlh1 rad18 strain (AID 175); conditions: S. cerevisiae mlh1 rad18 strain growth inhibition, active compounds read high
Procedure, shortened: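 Inhibition values reflect reduced growth of mutant yeast versus vehicle-treated controls following compound exposure; the mutations affect DNA damage repair.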

[7] = at 5.0 µM (retest, dose inferred, filed as 0.5)
[8] = at 50.0 µM (retest, dose inferred, filed as 5.0)

SMILES | growth inhibition [1, 7] [%] | growth inhibition [1, 8] | growth inhibition ([1]; at 50.0 µM) | growth inhibition [2, 7] [%] | growth inhibition [2, 8] | growth inhibition ([2]; at 50.0 µM) | growth inhibition [3, 7] [%] | growth inhibition [3, 8] | growth inhibition ([3]; at 50.0 µM) | growth inhibition [4, 7] [%] | growth inhibition [4, 8] | growth inhibition ([4]; at 50.0 µM) | growth inhibition [5, 7] [%] | growth inhibition [5, 8] | growth inhibition ([5]; at 50.0 µM) | growth inhibition [6, 7] [%] | growth inhibition [6, 8] | growth inhibition ([6]; at 50.0 µM)
CSC(SC)(C(=O)O)c1cc(C)no1 | -7 | -23% | 19.4% | -17 | -2% | 16.6% | -17 | -15% | 2.55% | -7 | 10% | 45.2% | 14 | 7% | 5.2% | -2 | -21% | 1.2%
C(/Cc1ccc2c(c1)OCO2)=N\NC1=NCCCCN1 | -3 | -18% | 15.7% | -3 | -5% | -7.25% | -2 | -15% | -16.2% | 0 | -17% | 28.8% | -1 | -20% | 3.2% | 0 | -18% | -6.5%
CC12C=CC(=O)C=C1CCC1C3CCC(O)(C(=O)CO)C3(C)CC(O)C12F (configuration not stated) | 2 | 63% | 11.4% | 4 | 65% | 25.6% | 3 | 54% | 7.65% | 6 | 35% | 72.8% (active) | 6 | 82% (active) | 0.6% | 4 | 79% (active) | 2.15%
CCCC(C(=O)OCCNC1CCCCC1)c1ccccc1 (configuration not stated) | 2 | 18% | 71.3% (active) | -13 | 14% | 11.9% | 0 | 37% | 63.3% | -38 | 47% | 35.1% | -4 | 69% | 28.5% | 2 | 18% | 55.2%
NC(=S)N/N=C1\NC(=O)/C(=C/c2ccc3c(c2)OCO3)S1 | 16 | 12% | -45.6% | 15 | 20% | -40.6% | 13 | 13% | -13.3% | 16 | 11% | -13.9% | 9 | 31% | 0.7% | 14 | 18% | -14%
CCOC(=O)/C(C#N)=C/c1coc2cc(C)cc(C)c2c1=O | 6 | 100% (active) | 70.4% (active) | 2 | 97% (active) | 90.4% (active) | -3 | 98% (active) | 79.9% (active) | -2 | 89% (active) | 89.3% (active) | -20 | 93% (active) | 83% (active) | 15 | 98% (active) | 65.8%
[N-]=[N+]=CC(=O)c1ccc(C(=O)C=[N+]=[N-])cc1 | 8 | 95% (active) | 99.2% (active) | 12 | 99% (active) | 99.5% (active) | 10 | 95% (active) | 99.4% (active) | 8 | 98% (active) | 98.7% (active) | 5 | 98% (active) | 99.5% (active) | 11 | 95% (active) | 99.2% (active)
CCCCCCCCCCCC(=O)NCCc1ccc(O)c(O)c1 | 4 | 94% (active) | 97.2% (active) | 5 | 96% (active) | 98.5% (active) | 4 | 95% (active) | 97.5% (active) | -3 | 55% | 94.2% (active) | -7 | 91% (active) | 95.8% (active) | 1 | 96% (active) | 98% (active)
c1ccc2c(CCc3ccncc3)cccc2c1 | 4 | 74% (active) | 95.4% (active) | 2 | 60% | 95.5% (active) | 1 | 60% | 96% (active) | 3 | 53% | 88.5% (active) | 10 | 81% (active) | 94.1% (active) | 0 | 71% (active) | 92.5% (active)
